# Tb PYK inh – T. brucei pyruvate kinase inhibition; Potency, µM (top dose mostly 76.8 µM), for the others: top-dose activity, negative = inhibition, actives largely listed as inhibitors; 410,000 tested, 0.12% active; Q57TT1; TbPYK enzyme, Kinase-Glo Plus ATP luminescence, 45 min; further: potency means the concentration at half of the fitted maximal effect; nearly all actives have a fitted effect of over 50% in size
#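 TbPYK + substrate in 50 mM TEA pH 7.2, 100 mM KCl, 10 mM MgCl2, 0.05% BSA, 0.01% Tween-20; cpd pinned; ADP 130 uM final; 45 min RT; Kinase-Glo Plus 10 min; luminescence endpoint.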
# HCMV antiviral – inhibitors of human cytomegalovirus | activity change, negative = inhibition, % at 57.5 µM | 410,000 tested, 4.5% active | HFF cells, HCMV-luciferase reporter, 72 h; active compounds read low; in the data active means activity change below about -60%; inconclusive means no clear call, values can overlap the other calls; inactive means above about -39%
#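 Cell-based, HFFs, 1000 cells/well, 16 h 37C; cpds in DMSO + HCMV-luc, MOI 1 PFU/cell; 72 h 37C; OneGlo luminescence after 5 min RT; norm. to buffer vs Salinomycin 10uM.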
# Vaccinia mCherry – inhibitors of vaccinia virus infection (mCherry reporter signal). Vaccinia virus mCherry reporter infection, fluorescence. Potency, µM (top dose mostly 36.5 µM), for inactives: top-dose activity change, negative = inhibition, actives largely listed as inhibitors. 310,000 tested, 0.63% active; calls by dose curve; tested in A549 cells; further: potency means the concentration at half of the fitted maximal effect; nearly all actives have a fitted effect of over 35% in size
# LmPK inhibitor – LmPK (Leishmania mexicana) enzyme inhibition | Q27686 | Potency, µM (series often up to 57.5 µM), inactives show at the highest dose activity change, negative = inhibition, actives largely listed as inhibitors | purified LmPK, Kinase-Glo ATP luminescence, 1 h | 290,000 tested, 0.37% active | AID 1721; further: potency means the concentration at half of the fitted maximal effect
# Target sequence (Q27686 whole entry, looked up): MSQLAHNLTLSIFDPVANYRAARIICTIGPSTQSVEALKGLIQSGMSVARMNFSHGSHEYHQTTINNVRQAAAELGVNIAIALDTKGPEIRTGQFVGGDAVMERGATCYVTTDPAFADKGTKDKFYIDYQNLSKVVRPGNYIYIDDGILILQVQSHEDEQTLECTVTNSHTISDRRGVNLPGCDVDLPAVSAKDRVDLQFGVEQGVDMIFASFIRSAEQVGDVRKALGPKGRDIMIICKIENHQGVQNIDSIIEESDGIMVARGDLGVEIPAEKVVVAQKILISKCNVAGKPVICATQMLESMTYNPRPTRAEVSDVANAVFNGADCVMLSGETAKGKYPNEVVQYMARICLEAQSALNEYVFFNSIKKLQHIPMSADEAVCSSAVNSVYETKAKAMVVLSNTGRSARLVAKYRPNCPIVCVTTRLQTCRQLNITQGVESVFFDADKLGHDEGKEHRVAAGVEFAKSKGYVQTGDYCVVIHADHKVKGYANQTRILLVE
#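 Screened at intermediate enzyme activity to detect both inhibitors and activators: LmPK at 0.1 nM, with a 0.5 nM enzyme column as activation reference. PEP 0.5 mM, ADP 0.1 mM; ATP detected by luminescence after 1 h.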
# VACV Venus inh – vaccinia inhibition (Venus reporter) | Potency, µM (highest dose often 36.5 µM), for the others: at the top dose activity change, negative = inhibition, hits mostly inhibitors | 330,000 tested, 0.46% active | AID 720580 | Vaccinia virus Venus reporter expression, fluorescence; calls by dose curve; tested in A549 cells; further: potency means the concentration at half of the fitted maximal effect; nearly all actives have a fitted effect of over 30% in size
# * = called active by the depositor; i = inactive; ? = inconclusive; nt = no result shown; [ ] = dose if it differs, or a comment. In the library only some 5% were active in any assay of this set; here they are far more common. Unless noted, the call rests on the fitted dose curve; in most records, active means well fitted curve in the direction sought with a large enough effect; inconclusive means small, poorly fitted or top-dose-only effect, or another doubt; inactive means no such curve, though single readings can be large; an effect the other way counts as inactive or inconclusive. On the % scale 0 is the no-effect control and ±100 the full control effect.
SMILES,Tb PYK inh,HCMV antiviral,Vaccinia mCherry,LmPK inhibitor,VACV Venus inh
O=C(OCc1nc2ccccc2s1)c1cccs1,nt,-62*,nt,-15%,nt
CC(C)COP(=O)(OCC(C)C)C(O)c1ccc(F)cc1 (stereo unspecified),4%,-100*,-17%,-1%,-7%
Cc1ccc(Oc2cnc3ccccc3n2)cc1,5%,?,nt,-4%,nt
Cc1[nH]n(-c2ccc([N+](=O)[O-])cc2)c(=O)c1C=NCCN1CCN(C(=O)C(C)C)CC1,-10%,61,i,14µM*,-9%
Cn1c(=O)c(=O)n(C)c2cc(S(=O)(=O)Nc3ccc4c(c3)OCCO4)ccc21,-1%,-76*,nt,2%,nt
Cn1c(=O)oc2cc(S(=O)(=O)Nc3ccc4c(c3)OCCO4)ccc21,3%,-91*,nt,9%,nt
CCOC(=O)c1cnc(N)nc1-c1ccccc1,11%,-10,-23%,nt,-12%
C/C(=N\NC(=O)CNC(=O)C(c1ccccc1)c1ccccc1)c1ccc(C(C)(C)C)cc1,-1%,-76*,-24%,6%,-1%
CN(CC(=O)Nc1ccc(N2CCOCC2)cc1)C(=O)c1cc(S(=O)(=O)N(C)C)ccc1Cl,9%,47,-1%,-7%,-16%
O=C(N=c1ccn(-c2nc3ccccc3nc2NS(=O)(=O)c2ccc(Cl)cc2)cc1)c1ccccc1Cl,nt,nt,nt,2%,nt
CC(=O)c1cccc(OCC(O)CNCCOc2ccc(C)cc2)c1 (stereo unspecified),0%,64,-1%,-18%,-1%
Cc1ccc(N2C(=O)c3[nH]nc(-c4ccc(Cl)cc4)c3C2c2ccc(F)cc2)cc1 (stereo unspecified),-7%,-105*,?,nt,-26%
c1ccc(CC2CCN(c3ncnc4sccc34)CC2)cc1,-16%,-85*,-7%,4%,-16%
COc1ccc(Nc2cc(C)c3cc(NC(=O)Cc4ccc(Cl)cc4)ccc3n2)cc1,-11%,-22,-20%,nt,?
Cc1ccc(N=Cc2ccc(N(C)C)cc2)cc1,-2%,37,nt,0%,3.5µM*
CCc1nc(N2CCN(C(=O)c3ccco3)CC2)c2c3c(sc2n1)CCCC3,5%,-24,-26%,-2%,-25%
COc1ccccc1CN1CCCCC1c1cccnc1 (stereo unspecified),-1%,-86*,nt,-2%,nt
Cc1cc(C)cc(NS(=O)(=O)c2ccc3[nH]cc(C(=O)NCc4ccccc4Cl)c(=O)c3c2)c1,1%,-12,-16%,nt,-23%
COc1ccc(C(=O)NC2CCN(S(=O)(=O)c3ccccc3)CC2)cc1,5%,81,i,3%,-3%
CC(=O)c1ccc(OCCCC(=O)Nc2cc(S(=O)(=O)N(C)C)ccc2C)cc1,1%,68,-1%,2%,-15%
CCOc1ccc(NC(=O)c2cc(F)c(F)cc2Cl)cc1OCC,4%,-98*,-18%,1%,-3%
Cc1onc(-c2c(F)cccc2Cl)c1C(=O)Nc1ccc(S(=O)(=O)N2CCOCC2)cc1,-4%,-69*,-23%,nt,-12%
Cc1ccccc1Cn1nc(C)c(NC(=O)c2noc3c2CCc2ccccc2-3)c1C,2%,-24,?,7%,?
CCCC(Oc1ccc(Br)cc1)c1nc2c3cc(OC)c(OC)cc3nc(=S)n2[nH]1 (stereo unspecified),-4%,-86*,i,16%,0%
Cc1c(C(=O)N2CCCCC2)c(S(=O)(=O)N2CCN(c3ccccc3F)CC2)c(C)n1C,2%,?,-13%,0%,3%
SMILES,Tb PYK inh,HCMV antiviral,Vaccinia mCherry,LmPK inhibitor,VACV Venus inh
O=C(/C=C/c1ccccc1[N+](=O)[O-])NCCCN1CCCC1=O,0%,20,-10%,-12%,-18%
Cc1cccc(/C=N/NC(=O)c2c(-c3ccccc3)noc2C)c1O,-2%,-113*,0.56µM*,-9%,-28%
Cc1ccc(S(=O)(=O)C(CNC(=O)COc2ccc(Cl)cc2)c2ccco2)cc1 (stereo unspecified),-1%,-11,-1%,nt,-21%
CN1C(=O)C(C2(O)C(=O)N(Cc3ccccc3)c3cc([N+](=O)[O-])ccc32)c2ccccc21 (stereo unspecified),nt,-79*,nt,nt,nt
Cc1ccc(-n2ncc(C(=O)Nc3cc(Cl)ccc3C)c2C2CCNCC2)cc1C,-9%,-91*,nt,1%,nt
Cc1cc(N/N=C/c2ccc(O)cc2O)nc(-c2ccccc2O)n1,-4%,nt,2.8µM*,-3%,6.3µM*
Cc1ccccc1OCCN1C(=O)c2ccccc2C1=O,-13%,9,i,-6%,-8%
CCOc1ccccc1CNC(=O)c1cccn1-c1nnc(N2CCCCC2)s1,-23%[15.4 µM],0,-18%,nt,1%
COc1cccc(NC(=O)c2ccc(NC(=O)C(C)(C)C)cc2)c1,-9%,-17,16%,-16%,-22%
